FLuc counter: inhibits or activates purified firefly luciferase, miR-21 counter-screen | 360,000 tested, 6.9% active | purified FLuc, Km substrates, luminescence inhibition | P08659 | Potency, µM (top dose mostly 57.5 µM), inactives show at the highest dose activity change, negative = inhibition, hits mostly inhibitors | AID 588342;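 note: plate controls were vehicle for no effect and reference inhibitor for full effect; nearly all actives have a fitted effect of over 55% in size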
Target sequence (P08659 whole entry, looked up): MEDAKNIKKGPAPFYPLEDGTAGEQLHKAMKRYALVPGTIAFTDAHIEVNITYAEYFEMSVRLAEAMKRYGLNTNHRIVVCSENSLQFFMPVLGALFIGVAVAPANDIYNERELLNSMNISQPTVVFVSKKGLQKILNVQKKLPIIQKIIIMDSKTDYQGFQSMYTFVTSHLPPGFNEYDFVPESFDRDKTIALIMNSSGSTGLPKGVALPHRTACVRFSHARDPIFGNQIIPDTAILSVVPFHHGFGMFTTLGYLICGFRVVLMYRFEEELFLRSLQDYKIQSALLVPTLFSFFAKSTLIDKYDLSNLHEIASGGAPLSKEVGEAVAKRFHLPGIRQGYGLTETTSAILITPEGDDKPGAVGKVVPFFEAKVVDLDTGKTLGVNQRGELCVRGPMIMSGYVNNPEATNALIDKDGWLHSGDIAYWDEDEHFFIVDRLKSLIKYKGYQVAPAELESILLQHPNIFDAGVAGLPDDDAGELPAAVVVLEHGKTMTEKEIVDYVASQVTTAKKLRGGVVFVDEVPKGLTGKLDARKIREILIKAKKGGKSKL
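Purified P. pyralis luciferase (10nM final) with 10uM D-luciferin and 10uM ATP (Km levels) in 50mM Tris acetate pH 7.5, 10mM Mg acetate, 0.01% Tween-20, 0.05% BSA; qHTS 6-point titration, ~60 µM downward; luminescence read.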
ELG1 DNA repair: blocks ELG1-dependent DNA repair in HEK293T cells; HEK293T ELG1-luciferase reporter, luminescence, 16 h; DNA damage induced by 5-fluorouridine; Potency, µM (series often up to 46.1 µM), for the others: top-dose activity change, negative = inhibition, most hits filed as inhibitors; 330,000 tested, 2.3% active; note: % is set by controls: 0 for no effect and ±100 for the full control effect; nearly all actives have a fitted effect of over 55% in size
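In this reporter screen, reduction of luminescence relative to DMSO vehicle indicated activity. Compounds and 5-fluorouridine were added together to 2,000 cells per well, incubated for 16 hr at 37 °C, then developed with ONE-Glo.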
SMN2 splice enh: enhancers of SMN2 splice variant expression. HEK293 SMN2-luciferase splicing reporter, luminescence, 30-36 h. Potency, µM (series often up to 46.1 µM), for the others: at the top dose activity change, positive = activation, hits mostly activators. 210,000 tested, 2.8% active. AID 1458; note: % of control where 0% means no effect; nearly all actives have a fitted effect of over 55% in size
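HEK293 cells carry an SMN2 minigene-luciferase reporter in which exon 7 inclusion puts luciferase in frame. Cells were seeded at 2000 cells/well, attached for 10-12 hours, then exposed to compounds for 30-36 hours at 37C before ONE-Glo luminescence.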
NPC1 prom act: activates the NPC1 promoter | Potency, µM (titrated, usually from 9.22 µM), for the others: at the top dose activation, most hits filed as activators | AID 485313 | Huh7 NPC1 promoter luciferase reporter, 24 h | 320,000 tested, 2.4% active; note: % of control where 0% means no effect; nearly all actives have a fitted effect of over 60% in size
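Luminescence from an NPC1 promoter-driven luciferase reporter in stably transfected Huh7 cells was measured after 24 h compound treatment at 37 °C, followed by 10 min ambient incubation with luciferase detection reagent.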
ELG1 genotoxic: induces genotoxicity in HEK293T cells with luciferase-tagged ELG1. HEK293T ELG1-luciferase reporter, luminescence, 16 h. Potency, µM (titrated, usually from 46 µM), for the others: top-dose activity change, positive = activation, hits mostly activators. 330,000 tested, 1.3% active. AID 504466; note: % of control where 0% means no effect; nearly all actives have a fitted effect of over 60% in size
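Reporter readout depends on ELG1 protein level, which increases with genetic stress. After 16 hr compound exposure at 37 °C, luciferase activity was quantified using ONE-Glo.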
Rab9 promoter act: activators of Rab9 promoter. Huh7 Rab9 promoter-luciferase reporter, luminescence, 24 h. Potency, µM (titrated, usually from 9.22 µM), without a hit: top-dose activation, negative = inhibition, most hits filed as activators. 320,000 tested, 2.8% active. AID 485297; note: % of control where 0% means no effect; nearly all actives have a fitted effect of over 60% in size
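Cells were plated at 1500 per well in reduced-serum medium with 10% FBS and left 2 h. Compound in DMSO was then added for 24 h at 37 °C. Reporter signal was read by luminescence after 10 min with luciferase detection reagent.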
The depositor's hits bear a star; u = inconclusive; x = no result given; [ ] = remark or other dose. A selection: hits, their analogues and other compounds. The true share with any hit is near 9.2%. Calls come from the whole dose curve; as a rule, active = well fitted curve in the direction sought with a large enough effect; inconclusive = small, poorly fitted or top-dose-only effect, or another doubt; inactive = no such curve, though single readings can be large; an effect the other way counts as inactive or inconclusive. Potency is the fitted concentration of half-maximal effect.

SMILES	FLuc counter	ELG1 DNA repair	SMN2 splice enh	NPC1 prom act	ELG1 genotoxic	Rab9 promoter act
CCC1CN(C(=O)N2CCC(C(=O)NCc3cc(OC)c(OC)c(OC)c3)CC2)c2ccccc2O1 (stereo not given)	1%	-21%	x	3%	-2%	-10%
CC(C)NC(=O)N(C)C[C@H]1Oc2c(NC(=O)Nc3ccc4c(c3)OCO4)cccc2C(=O)N([C@H](C)CO)C[C@@H]1C	x	u	x	x	-3%	x
COc1cc(C(=O)Oc2cccc(Nc3ncnc4ccccc34)c2)cc(OC)c1OC	u	2.9µM*	-30%	-10%	0%	-14%
CCN(CC)c1ccc(NC(=O)c2cccn2-c2nnc(N3CCCCC3)s2)c(C)c1	-10%	x	x	x	x	x
COC(=O)[C@]1(Cc2ccccc2)N[C@H](CN(C)C(=O)COc2ccccc2)[C@@H]2C(=O)N(Cc3ccccc3)C(=O)[C@@H]21	x	0%	x	x	1%	x
CCOc1ccc2nc(NC(=O)c3cnc(C)cn3)sc2c1	6µM*	2%	-27%	24%	0%	18%
COC(=O)c1ccc(/C=C2/SC(=S)N(CCC(=O)NCCCN3CCOCC3)C2=O)cc1	u	-12%	x	-3%	0%	-4%
CC1(C)CCC(NC(=O)[C@@H](N)CCC(=O)O)CC1	x	x	14%	-2%[46.1 µM]	x	-4%[46.1 µM]
Nc1ccc(Br)c2cccnc12	-2%	0%	x	-3%	3%	-5%
COc1ccc(N2C(=O)c3ccccc3NC2c2ccccc2O)cc1 (stereo not given)	-19%	u	x	1.4µM*	u	1.3µM*
CC(=O)c1c(C)[nH]c(C(=O)Nc2cccc(C)c2C)c1C	-1%	u	x	-1%	-4%	0%
C[C@H](NC(=O)OCc1ccccc1)C(=O)NNC(=O)[C@H](Cc1ccccc1)NC(=O)OC(C)(C)C	0%	u	x	1%	3%	-2%
c1ccc2c(N3CCCCCC3)nc(-c3ccncc3)nc2c1	-3%	7.3µM*	11%	1%	-18%	2%
O=C(COc1ccccc1)Nc1nc2ccccc2[nH]1	12µM*	u	u	u	4.5µM*	3.5µM*
O=C(Nc1ccc2oc(-c3ccc4ccccc4c3)nc2c1)c1ccc2c(c1)OCCO2	-1%	u	-35%	u	7%	u
O=C(NC1CCSc2ccccc21)c1ccccc1Br (stereo not given)	17µM*	u	x	u	-4%	29%
COc1ccc(CN(C(=O)COc2ccccc2OC)C2CCS(=O)(=O)C2)cc1 (stereo not given)	-1%	x	x	x	x	x
COc1ccc(/C=N\NC(=O)c2sccc2C)cc1Cn1nc(C)cc1C	3%	u	x	-5%	9.2µM*	-1%
Cc1cc(OCc2nc(-c3cccnc3)no2)c(C)cc1Br	6%	1%	-3%	11%	13%	12%
O=C(Cc1ccc(Br)cc1)c1ccc(O)cc1O	15µM*	u	x	3.2µM*	u	u
COc1ccc(C)cc1S(=O)(=O)Nc1cccc(-c2ccc(N3CCC(C)CC3)nn2)c1	2.4µM*	x	x	x	x	x
Cc1cccc2c1-c1sc(C(=O)NCCc3ccc(Cl)cc3)cc1CO2	-11%	x	-8%	x	x	x
Cc1cccc(-c2nnc(SCCC(=O)N3CCOCC3)o2)c1	u	u	-2%	6%	5%	-2%
N#Cc1ccccc1OCc1nnc(-c2ccccc2Br)o1	5.4µM*	u	x	2µM*	u	1.4µM*
COc1ccc(NC(=O)c2c(Cl)nc3ccccn23)cc1	u	u	u	30%	u	3.2µM*
COc1cccc(N2CCN(C(=O)c3cc4cc5cc(C)ccc5nc4s3)CC2)c1	10%	x	x	x	x	x
COc1ccc(C2C=C(c3ccccc3)Nc3nc(NC(=O)/C=C/c4ccc(F)cc4)nn32)cc1 (stereo not given)	-3%	x	x	x	x	x
O=C(Nc1ccc2c(c1)OCO2)Oc1ccccc1	11µM*	x	-7%	x	x	x
O=C(c1cc2ccccc2cc1O)N1CCN(c2ccc([N+](=O)[O-])cc2)CC1	-3%	-22%	x	-7%	1%	2%
